Assay [1] concerns the target T1, ETS1 (UniProt P14921).
T1 sequence: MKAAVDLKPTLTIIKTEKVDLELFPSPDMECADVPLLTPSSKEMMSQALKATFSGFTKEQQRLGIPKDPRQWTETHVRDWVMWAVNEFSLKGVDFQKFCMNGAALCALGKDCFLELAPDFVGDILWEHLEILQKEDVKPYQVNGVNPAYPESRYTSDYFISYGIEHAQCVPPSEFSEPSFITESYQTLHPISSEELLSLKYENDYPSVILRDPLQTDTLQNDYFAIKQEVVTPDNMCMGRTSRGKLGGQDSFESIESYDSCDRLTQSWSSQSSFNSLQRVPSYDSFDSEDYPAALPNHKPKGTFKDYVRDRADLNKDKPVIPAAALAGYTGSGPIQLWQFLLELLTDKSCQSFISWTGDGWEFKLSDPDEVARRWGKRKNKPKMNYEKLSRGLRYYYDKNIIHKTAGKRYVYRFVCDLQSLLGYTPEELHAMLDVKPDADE
The assay is described as follows: ETS1 binding intensity (PBM fluorescence), ETS1 alone (arbitrary fluorescence units); higher = stronger binding. To be noted: ETS1 concentration 1 nM; RUNX1 concentration 0 nM.

Assay [2] has as its target RUNX1 (UniProt Q01196). As to the kind of experiment: RUNX1 binding intensity (PBM fluorescence), RUNX1 alone (arbitrary fluorescence units); higher = stronger binding. To be noted: RUNX1 concentration 2 nM; ETS1 concentration 0 nM. The procedure:
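Cooperative gcPBM on 36-bp genomic probes with neighbouring ETS1 and RUNX1 sites. Recombinant human RUNX1 (2 nM) was incubated alone or with ETS1 (25 nM) and detected with anti-RUNX1 antibody plus Alexa488 secondary. Values are medians over 4 replicate spots; the RUNX1+ETS1 data were normalised to the RUNX1-only data. The probes sit in constant array flanks that are not printed.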

Assay [3] addresses T1, ETS1. The assay is described as follows: ETS1 binding intensity (PBM fluorescence) in presence of RUNX1, normalised to ETS1-only experiment (arbitrary fluorescence units); higher = stronger binding. To be noted: ETS1 concentration 1 nM; RUNX1 concentration 25 nM.
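Throughout, for RUNX1 binding intensity (PBM fluorescence), RUNX1 alone: Full-length recombinant human RUNX1 bound to double-stranded 36-bp genomic probes on a high-density microarray, scored as Alexa488 fluorescence per spot via anti-RUNX1 antibody, median of four replicate spots.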

Chain of RUNX1 (Q01196 whole entry): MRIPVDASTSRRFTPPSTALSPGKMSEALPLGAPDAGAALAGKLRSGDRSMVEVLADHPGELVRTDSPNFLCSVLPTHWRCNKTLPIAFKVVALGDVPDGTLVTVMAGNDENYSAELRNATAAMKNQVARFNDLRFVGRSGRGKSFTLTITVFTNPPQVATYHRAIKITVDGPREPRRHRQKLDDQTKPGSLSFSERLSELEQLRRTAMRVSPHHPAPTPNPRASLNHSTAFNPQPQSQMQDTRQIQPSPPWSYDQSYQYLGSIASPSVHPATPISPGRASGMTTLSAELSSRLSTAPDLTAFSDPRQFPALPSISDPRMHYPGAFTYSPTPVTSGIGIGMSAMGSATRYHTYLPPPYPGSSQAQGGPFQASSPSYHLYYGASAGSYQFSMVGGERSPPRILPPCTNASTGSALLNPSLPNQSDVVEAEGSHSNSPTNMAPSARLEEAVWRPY

Regarding TTGACCCGGACGTGGACAAAAGACCGCAAAGGACGC, the ETS1 binding intensity was determined as 806 in assay [1] and 3090 in assay [3]. The sequence also showed an RUNX1 binding intensity in assay [2] of 1100.
Taken in the same sequence, the figures for TGAGGAGAGCGAGGAAGTGGTTTTCTCTTCGCACAG were 691, 1080 and 746.
As for GTCCCCTCCCCAGGATGTGGCCACCCGCTAGAGCAT, the ETS1 binding intensity is 1030 in assay [1] and 1560 in assay [3].
Take CTCCGCCAGCCACCGGAACTGCGGCCCAGCAAAAAG: the ETS1 binding intensity in assay [1] stood at 2590; in assay [3], 2320. The sequence further yielded an RUNX1 binding intensity in assay [2] of 927.
For the sequence AGGTTCCGGCGAAAGTGACCGAAAGTAACCGCCGGG, the values for the ETS1 binding intensity in assay [1] and in assay [3] were 351 and 518, respectively.
Turning to ACCCTACTTCCGTTGCTGTGTTGCGGAGGTGACCTA, the ETS1 binding intensity in assay [1] turned out to be 1210; in assay [3] it was 1240. The RUNX1 binding intensity in assay [2] was 844.
For CAGTCTCCTTCCGCGTCACCTCTGTGACCGCTGTGC, the values for the ETS1 binding intensity in assay [1] and in assay [3] were 414 and 583, respectively.
In the case of CAGCGGAAGAAAGACCTGCCACCTCCACCACAAAGA, the ETS1 binding intensity in assay [1] was 440; in assay [3], 471. The sequence further showed an RUNX1 binding intensity in assay [2] of 1000.
In the case of CTTGCCACACTTCCTCTTGTTTTGAACCACTATATT, the ETS1 binding intensity in assay [1] is 724; in assay [3], 641. In addition, the RUNX1 binding intensity in assay [2] was found to be 2620.
In the case of AAATCACGTACCCGGAAACCACATGCACAGAAGTGG, the ETS1 binding intensity came to 2010 in assay [1] and 2930 in assay [3]. For the same sequence, in assay [2], the RUNX1 binding intensity turned out to be 980.
For TCTCGTCCGGTCCTTGCTCCCCCTCCCCGCAGCGCT, the ETS1 binding intensity in assay [1] was 637; in assay [3], 790. In addition, the RUNX1 binding intensity in assay [2] was determined as 1090.
With CCCGCTTCCGCGTTTTACTCGGTGCCCGCAGCGCCG, the ETS1 binding intensity in assay [1] came out at 445; in assay [3], 389.
On to TCCTTAATGGTTCCGGCGGCAGGGACCGCAGCGACG, for which the ETS1 binding intensity stood at 460 in assay [1] and 526 in assay [3]. This sequence displayed an RUNX1 binding intensity in assay [2] of 824.
With ATGACTCATTTCCTCACTCTCTACTCCCACAGAACC, the ETS1 binding intensity amounted to 606 in assay [1] and 464 in assay [3].
As to AAAGAGGAAATCACGTACCCGAAAACCACATGCACA, the ETS1 binding intensity in assay [1] is 530; in assay [3], 1370. Besides, the RUNX1 binding intensity in assay [2] was found to be 1010.
For the sequence AGTACAAAGGGGAAATGTCTCTTGGTGGTTGATAAG, the ETS1 binding intensity is 628 in assay [1] and 564 in assay [3].
As to GCGGAGGCGGAAGTCGTGCTGCTGCTGACCACGGCT, the ETS1 binding intensity in assay [1] turned out to be 2560; in assay [3], 3170. This sequence also returned an RUNX1 binding intensity in assay [2] of 741.
The matching figures for CAGCAGAGGCGCGGATGTGGTTAAACGAGTGCCGTC: 775, 6770 and 876.
Regarding CAGTGCCAGCCGGAACTTGTGGTTCGGACCGTGGGT, the ETS1 binding intensity amounted to 882 in assay [1] and 2100 in assay [3]. The RUNX1 binding intensity in assay [2] is 1040.
ATGGTGTAGAGAGGATGTGGGCTTTAAGGTCAGAGA: the ETS1 binding intensity was 1140 in assay [1] and 1690 in assay [3]. The same sequence gave an RUNX1 binding intensity in assay [2] of 706.
As to CTTCTCGCGGAAGCGGCACAAGCCGCAGTACAGCGC, the ETS1 binding intensity in assay [1] amounted to 301; in assay [3] it was 495.
For the sequence GGATGACATCCGGCACCAACTTAACCACTAATCTCA, the ETS1 binding intensity in assay [1] was determined as 615; in assay [3], 1690. This sequence also yielded an RUNX1 binding intensity in assay [2] of 947.
For the sequence CCATTCTTCCGGTGGAGATGGCTGCGGCCGTGGCGG, the values for the ETS1 binding intensity in assay [1] and in assay [3] were 568 and 588, respectively. In addition, in assay [2], the RUNX1 binding intensity stood at 714.
Turning to TCCCGAGAGTGCGGCGGAAACCACGCGGCGCCGCCG, the figures for the ETS1 binding intensity in assay [1] and in assay [3] were 1360 and 1570, respectively.
As to GGCGGATGGGGAGAAGAGAGTGGCTGTGGTCTCTGG, the ETS1 binding intensity in assay [1] stood at 371; in assay [3], 491. For the same sequence, the RUNX1 binding intensity in assay [2] is 861.
Consider GGGCCCGGGCCAGGAAGTGGTTTTGCAGAGGTGTTT, for which the results for the ETS1 binding intensity in assay [1] and in assay [3] were 4630 and 7660, respectively. The RUNX1 binding intensity in assay [2] came to 763.
On to GTGTGCGTGAGAAGAGGAAGTGGTTAGGAAGACACA, for which the values for the ETS1 binding intensity in assay [1] and in assay [3] were 4030 and 12200, respectively. In addition, the RUNX1 binding intensity in assay [2] was 801.
On to TACTTCTTCCTGGCAGAGACCGGGAGTGCGGTCCGC, for which the results for the ETS1 binding intensity in assay [1] and in assay [3] were 471 and 588, respectively. This sequence had an RUNX1 binding intensity in assay [2] of 745.
The matching figures for CACCCTCAACTTCCTGACCCATAAACCACAAGCTAT: 468, 1810 and 6110.
In the case of TGCAGCTTCCTGTCTGAGGCTTTGTGGTCCTTTCAT, the ETS1 binding intensity is 753 in assay [1] and 889 in assay [3]. The sequence further came in with an RUNX1 binding intensity in assay [2] of 862.
Taken in the same sequence, the figures for AGAGCGAGGAGGACTTCCTGCGGCAGGTCGGCGTGA were 635, 622 and 652.
TGAATCATCCTGAGTTACCCGTTCTGTAACCGCCCC: the ETS1 binding intensity is 490 in assay [1] and 517 in assay [3].
CCTCCAGGAAGCGATAAGTGACTGTGGTGGAGAGAG: the ETS1 binding intensity in assay [1] was 663; in assay [3], 620.
As to TGACGGCCAGGAAGCCTGAAGCCGCAGGGGCCGCCG, the ETS1 binding intensity in assay [1] was determined as 345; in assay [3], 595.
Taken in the same sequence, the figures for CCATGCGCTGCTTCCTTCCACTTACCGCCCTCGCAC were 523 and 331.
